In all, about 2,300 compounds went through this assay and about 550 (24%) were called active. The rule behind the calls is not given here. These entries were drawn from the full list. Measured potencies and affinities stand elsewhere.
assay: Vero E6 cell cytotoxicity, dose response, cytotoxicity control for non-replicating M. tuberculosis project, secondary assay (AID 492998); settings: series mostly up to 20 µM

| SMILES | outcome |
| --- | --- |
| CCC(C)[C@H]1CN=C(N)N1CCc1cccc2ccccc12 (stereo partly drawn) | inactive |
| COc1ccc(C(=O)OCn2nnc3ccccc3c2=O)cc1 | inactive |
| CC(C)N=C1SC(CC(=O)Nc2ccccc2)C(=O)N1C(C)C (stereo not drawn) | inactive |
| Cc1cccc(CC(=O)NCC2CCCCC2)c1 | inactive |
| CCCN1C(=O)SC(CC(=O)Nc2ccccc2)C1=O (stereo not drawn) | inactive |
| O=C(NCC1CCN(c2ccc(S(=O)(=O)N3CCOCC3)cc2)CC1)c1ccc(Cl)cc1 | inactive |
| COC(=O)COc1ccc(S(=O)(=O)N2CCCCCC2)cc1 | inactive |
| N#Cc1ccc(-c2ccc(OCC(=O)Nc3cccnc3)cc2)cc1 | inactive |
| O=C(CN1CCN(c2ccccc2O)CC1)Nc1ccc2c(c1)CCC2 | inactive |
| O=S(=O)(Nc1nccs1)c1ccc(NCc2cc(Br)cc(Br)c2O)cc1 | inactive |
| COc1ccc(C2=NOC(COC(=O)c3ccc4ccccc4n3)C2)cc1 (stereo not drawn) | inactive |
| COc1ccc(C(=O)COC(=O)CCC(=O)c2cccs2)cc1 | inactive |
| O=C(O)COc1ccc2occ(C(=O)c3ccccc3)c2c1 | inactive |
| Cc1cc(C)c(OCC(=O)Nc2nnc(-c3ccco3)o2)c(C)c1 | inactive |
| O=C(OCC#CCSc1nnc(-c2ccncc2)o1)c1cccs1 | inactive |
| O=C(COC(=O)c1ccc([N+](=O)[O-])s1)Nc1ccc(Cl)cn1 | inactive |
| O=C(Nc1nnc(-c2ccco2)o1)c1ccc(Cl)s1 | inactive |

| SMILES | outcome |
| --- | --- |
| O=C(c1ccc(Cl)cc1)c1nnc(-c2ccncc2)o1 | inactive |
| CCOC(=O)c1c(C)[nH]c(C)c1C(=O)COC(=O)c1ccc([N+](=O)[O-])s1 | inactive |
| CCN1CCN(C(=O)CN(Cc2ccccc2)S(C)(=O)=O)CC1 | inactive |
| Clc1ccc(SCCOCCN2CCc3ccccc3C2)cc1 | inactive |
| O=c1oc2ccccc2c2c1nnn2CCO | inactive |
| CCC(C)c1ccc(O)c(/C=N/O)c1 (stereo not drawn) | inactive |
| COc1ccc2c3c(cccc13)OCC2=O | inactive |
| COc1ccc(NC(=O)c2ccc(COCC(F)(F)C(F)F)cc2)cc1 | inactive |
| O=C(NCCC1CCCC1)c1cccs1 | inactive |
| O=C1CC(N2CCN(Cc3ccccc3)CC2)C(=O)N1CCc1ccccc1 (stereo not drawn) | inactive |
| CCCOc1ccc(CCC(=O)N/N=C/c2ccc([N+](=O)[O-])o2)cc1 | inactive |
| O=C(N/N=C/c1cccc2cccnc12)c1ccccc1O | inactive |
| COCCNC(=O)CC(=O)N/N=C/c1cccc(C(=O)OC)c1 | inactive |
| NC(=O)N/N=C\c1cc(Br)ccc1O | inactive |
| COC(=O)COc1ccc2c(-c3ccc(OC)cc3)cc(=O)oc2c1 | inactive |
| Cc1cccc(C)c1N1C(=O)CC(N2CCSCC2)C1=O (stereo not drawn) | inactive |
